In the supplement of paper PMC11732987, “Enantioselective OTUD7B fragment discovery through chemoproteomics screening and high-throughput optimisation” (Communications Chemistry, 2025):

How the values were obtained:
Test in all cases: log2 ratio of Biotin-Ahx-Ub-VS probe labelling (fragment/DMSO); higher = less target engagement (more negative = stronger competition), active = hit call of the paper (q ≤ 0.05, log2 ratio ≤ -1)
Settings in all cases: compound concentration: 200 uM; treatment time: 3 h
USP34 = USP34 (UniProt Q70CQ2)
Summary of the method: (§1)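 Labelling with Biotin-Ahx-Ub-VS (0.5 µM final, 1 h) followed a 3 h triplicate treatment of HEK293T lysate (495 µg per sample, Tris/CHAPS/IGEPAL buffer with protease inhibitors) with fragment at 200 µM or vehicle. Labelled DUBs were NeutrAvidin-enriched, digested with LysC and trypsin, and run by diaPASEF LC-MS/MS. The values, average log2 fragment/vehicle ratios by unpaired t-test, come from global-median-normalised Spectronaut label-free quantities. Proteins with ≥2 unique peptides were used.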

USP36 = target: T1, USP36 (UniProt Q9P275)
T1 sequence (whole entry): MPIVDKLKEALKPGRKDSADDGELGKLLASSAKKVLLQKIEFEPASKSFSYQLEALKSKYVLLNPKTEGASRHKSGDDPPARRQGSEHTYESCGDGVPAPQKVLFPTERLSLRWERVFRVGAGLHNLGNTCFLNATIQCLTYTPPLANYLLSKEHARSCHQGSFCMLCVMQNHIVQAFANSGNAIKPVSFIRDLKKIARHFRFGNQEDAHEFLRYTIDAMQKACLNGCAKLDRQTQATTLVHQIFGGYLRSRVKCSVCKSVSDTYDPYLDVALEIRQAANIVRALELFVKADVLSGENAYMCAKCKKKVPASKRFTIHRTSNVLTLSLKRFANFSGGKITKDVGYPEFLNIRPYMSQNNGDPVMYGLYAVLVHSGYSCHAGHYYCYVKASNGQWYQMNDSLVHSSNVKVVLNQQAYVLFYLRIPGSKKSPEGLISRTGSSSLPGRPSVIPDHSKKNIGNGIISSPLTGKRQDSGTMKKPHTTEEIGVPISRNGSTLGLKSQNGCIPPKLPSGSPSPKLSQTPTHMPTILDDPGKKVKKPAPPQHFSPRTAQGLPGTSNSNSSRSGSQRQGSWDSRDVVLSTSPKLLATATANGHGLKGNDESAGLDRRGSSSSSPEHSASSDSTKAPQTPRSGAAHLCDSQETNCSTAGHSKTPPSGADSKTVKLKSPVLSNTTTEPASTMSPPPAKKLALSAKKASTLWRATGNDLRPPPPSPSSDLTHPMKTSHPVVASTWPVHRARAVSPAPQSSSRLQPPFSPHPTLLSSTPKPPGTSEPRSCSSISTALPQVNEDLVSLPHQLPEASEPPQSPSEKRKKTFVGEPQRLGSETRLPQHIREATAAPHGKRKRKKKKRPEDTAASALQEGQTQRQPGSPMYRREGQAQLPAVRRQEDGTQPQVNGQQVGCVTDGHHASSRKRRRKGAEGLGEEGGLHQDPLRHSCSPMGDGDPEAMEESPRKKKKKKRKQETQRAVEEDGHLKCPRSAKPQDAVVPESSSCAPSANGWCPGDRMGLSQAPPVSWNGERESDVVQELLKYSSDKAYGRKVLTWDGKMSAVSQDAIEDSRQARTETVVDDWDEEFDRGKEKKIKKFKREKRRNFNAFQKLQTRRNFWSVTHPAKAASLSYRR
Summary of the method: as §1

USP38 = target: T2, USP38 (UniProt Q8NB14)
T2 sequence (whole entry): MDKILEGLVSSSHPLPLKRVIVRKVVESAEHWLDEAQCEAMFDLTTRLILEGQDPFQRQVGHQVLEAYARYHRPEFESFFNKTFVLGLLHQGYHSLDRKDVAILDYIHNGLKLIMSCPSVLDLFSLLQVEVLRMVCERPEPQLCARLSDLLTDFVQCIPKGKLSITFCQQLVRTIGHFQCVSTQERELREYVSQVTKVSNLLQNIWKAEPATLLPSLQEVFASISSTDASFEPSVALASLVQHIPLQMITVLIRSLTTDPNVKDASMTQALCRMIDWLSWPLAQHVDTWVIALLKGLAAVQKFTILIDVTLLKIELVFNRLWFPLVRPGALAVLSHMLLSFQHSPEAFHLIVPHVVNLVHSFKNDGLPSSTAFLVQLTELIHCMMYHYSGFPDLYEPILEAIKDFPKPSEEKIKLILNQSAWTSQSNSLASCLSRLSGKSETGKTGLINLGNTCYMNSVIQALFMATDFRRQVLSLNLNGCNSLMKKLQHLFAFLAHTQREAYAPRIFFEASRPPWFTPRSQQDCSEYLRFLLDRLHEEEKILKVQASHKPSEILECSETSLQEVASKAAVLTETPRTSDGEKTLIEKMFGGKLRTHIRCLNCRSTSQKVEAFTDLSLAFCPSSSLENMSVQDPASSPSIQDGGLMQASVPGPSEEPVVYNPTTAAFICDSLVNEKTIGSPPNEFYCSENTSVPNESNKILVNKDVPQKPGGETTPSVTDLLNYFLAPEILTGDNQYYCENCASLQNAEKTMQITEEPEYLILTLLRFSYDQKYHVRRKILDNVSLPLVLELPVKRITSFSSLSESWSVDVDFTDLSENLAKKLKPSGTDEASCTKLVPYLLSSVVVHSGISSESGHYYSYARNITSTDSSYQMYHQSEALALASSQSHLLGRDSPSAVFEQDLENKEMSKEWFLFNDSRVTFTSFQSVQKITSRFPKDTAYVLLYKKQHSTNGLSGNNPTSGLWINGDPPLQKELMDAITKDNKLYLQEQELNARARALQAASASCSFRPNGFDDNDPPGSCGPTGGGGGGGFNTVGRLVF
Summary of the method: as §1

USP39 = target: T3, USP39 (UniProt Q53GS9)
T3 sequence (whole entry): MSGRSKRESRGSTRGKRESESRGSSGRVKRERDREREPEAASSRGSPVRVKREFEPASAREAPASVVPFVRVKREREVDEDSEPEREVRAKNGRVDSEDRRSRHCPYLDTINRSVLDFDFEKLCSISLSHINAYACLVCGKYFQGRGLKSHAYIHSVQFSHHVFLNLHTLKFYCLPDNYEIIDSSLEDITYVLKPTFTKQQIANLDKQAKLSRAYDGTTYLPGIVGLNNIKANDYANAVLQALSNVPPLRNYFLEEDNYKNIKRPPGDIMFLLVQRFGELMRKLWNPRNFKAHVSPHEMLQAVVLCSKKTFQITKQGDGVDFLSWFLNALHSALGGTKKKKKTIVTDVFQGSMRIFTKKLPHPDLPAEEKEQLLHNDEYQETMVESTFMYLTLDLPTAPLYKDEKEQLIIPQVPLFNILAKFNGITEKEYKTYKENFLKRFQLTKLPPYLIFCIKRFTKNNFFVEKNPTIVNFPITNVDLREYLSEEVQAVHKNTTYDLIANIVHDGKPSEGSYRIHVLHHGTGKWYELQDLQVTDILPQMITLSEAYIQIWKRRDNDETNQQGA
Summary of the method: as §1

USP4 = target: T4, USP4 (UniProt Q13107)
T4 sequence (whole entry): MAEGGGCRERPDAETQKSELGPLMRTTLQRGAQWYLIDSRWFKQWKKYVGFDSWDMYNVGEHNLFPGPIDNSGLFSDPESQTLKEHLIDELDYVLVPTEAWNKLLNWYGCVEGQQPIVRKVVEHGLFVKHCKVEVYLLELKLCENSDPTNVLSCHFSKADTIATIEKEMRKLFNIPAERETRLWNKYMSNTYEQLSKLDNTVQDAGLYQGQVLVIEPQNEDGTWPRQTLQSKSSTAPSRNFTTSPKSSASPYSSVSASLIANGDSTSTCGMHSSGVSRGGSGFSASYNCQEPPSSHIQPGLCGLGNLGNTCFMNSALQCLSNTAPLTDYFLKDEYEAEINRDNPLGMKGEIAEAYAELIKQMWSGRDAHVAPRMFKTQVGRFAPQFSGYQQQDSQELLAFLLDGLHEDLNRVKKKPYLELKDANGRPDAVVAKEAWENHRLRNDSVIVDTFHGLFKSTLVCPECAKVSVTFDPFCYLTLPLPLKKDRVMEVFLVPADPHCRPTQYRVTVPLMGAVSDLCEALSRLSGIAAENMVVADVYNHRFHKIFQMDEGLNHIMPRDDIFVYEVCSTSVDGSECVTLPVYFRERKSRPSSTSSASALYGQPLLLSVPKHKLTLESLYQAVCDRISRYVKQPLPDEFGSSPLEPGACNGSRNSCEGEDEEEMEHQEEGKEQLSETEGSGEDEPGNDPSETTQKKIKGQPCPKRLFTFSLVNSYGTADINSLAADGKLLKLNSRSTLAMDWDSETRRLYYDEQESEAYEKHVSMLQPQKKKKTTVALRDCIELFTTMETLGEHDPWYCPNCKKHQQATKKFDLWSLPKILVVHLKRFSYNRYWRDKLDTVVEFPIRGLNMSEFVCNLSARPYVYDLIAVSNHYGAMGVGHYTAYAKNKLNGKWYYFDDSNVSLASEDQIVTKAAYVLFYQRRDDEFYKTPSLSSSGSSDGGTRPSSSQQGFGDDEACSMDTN
Summary of the method: as §1

Measured: log2 ratio of Biotin-Ahx-Ub-VS probe labelling

Sequence of USP34 (Q70CQ2 whole entry, the tested form may be a part): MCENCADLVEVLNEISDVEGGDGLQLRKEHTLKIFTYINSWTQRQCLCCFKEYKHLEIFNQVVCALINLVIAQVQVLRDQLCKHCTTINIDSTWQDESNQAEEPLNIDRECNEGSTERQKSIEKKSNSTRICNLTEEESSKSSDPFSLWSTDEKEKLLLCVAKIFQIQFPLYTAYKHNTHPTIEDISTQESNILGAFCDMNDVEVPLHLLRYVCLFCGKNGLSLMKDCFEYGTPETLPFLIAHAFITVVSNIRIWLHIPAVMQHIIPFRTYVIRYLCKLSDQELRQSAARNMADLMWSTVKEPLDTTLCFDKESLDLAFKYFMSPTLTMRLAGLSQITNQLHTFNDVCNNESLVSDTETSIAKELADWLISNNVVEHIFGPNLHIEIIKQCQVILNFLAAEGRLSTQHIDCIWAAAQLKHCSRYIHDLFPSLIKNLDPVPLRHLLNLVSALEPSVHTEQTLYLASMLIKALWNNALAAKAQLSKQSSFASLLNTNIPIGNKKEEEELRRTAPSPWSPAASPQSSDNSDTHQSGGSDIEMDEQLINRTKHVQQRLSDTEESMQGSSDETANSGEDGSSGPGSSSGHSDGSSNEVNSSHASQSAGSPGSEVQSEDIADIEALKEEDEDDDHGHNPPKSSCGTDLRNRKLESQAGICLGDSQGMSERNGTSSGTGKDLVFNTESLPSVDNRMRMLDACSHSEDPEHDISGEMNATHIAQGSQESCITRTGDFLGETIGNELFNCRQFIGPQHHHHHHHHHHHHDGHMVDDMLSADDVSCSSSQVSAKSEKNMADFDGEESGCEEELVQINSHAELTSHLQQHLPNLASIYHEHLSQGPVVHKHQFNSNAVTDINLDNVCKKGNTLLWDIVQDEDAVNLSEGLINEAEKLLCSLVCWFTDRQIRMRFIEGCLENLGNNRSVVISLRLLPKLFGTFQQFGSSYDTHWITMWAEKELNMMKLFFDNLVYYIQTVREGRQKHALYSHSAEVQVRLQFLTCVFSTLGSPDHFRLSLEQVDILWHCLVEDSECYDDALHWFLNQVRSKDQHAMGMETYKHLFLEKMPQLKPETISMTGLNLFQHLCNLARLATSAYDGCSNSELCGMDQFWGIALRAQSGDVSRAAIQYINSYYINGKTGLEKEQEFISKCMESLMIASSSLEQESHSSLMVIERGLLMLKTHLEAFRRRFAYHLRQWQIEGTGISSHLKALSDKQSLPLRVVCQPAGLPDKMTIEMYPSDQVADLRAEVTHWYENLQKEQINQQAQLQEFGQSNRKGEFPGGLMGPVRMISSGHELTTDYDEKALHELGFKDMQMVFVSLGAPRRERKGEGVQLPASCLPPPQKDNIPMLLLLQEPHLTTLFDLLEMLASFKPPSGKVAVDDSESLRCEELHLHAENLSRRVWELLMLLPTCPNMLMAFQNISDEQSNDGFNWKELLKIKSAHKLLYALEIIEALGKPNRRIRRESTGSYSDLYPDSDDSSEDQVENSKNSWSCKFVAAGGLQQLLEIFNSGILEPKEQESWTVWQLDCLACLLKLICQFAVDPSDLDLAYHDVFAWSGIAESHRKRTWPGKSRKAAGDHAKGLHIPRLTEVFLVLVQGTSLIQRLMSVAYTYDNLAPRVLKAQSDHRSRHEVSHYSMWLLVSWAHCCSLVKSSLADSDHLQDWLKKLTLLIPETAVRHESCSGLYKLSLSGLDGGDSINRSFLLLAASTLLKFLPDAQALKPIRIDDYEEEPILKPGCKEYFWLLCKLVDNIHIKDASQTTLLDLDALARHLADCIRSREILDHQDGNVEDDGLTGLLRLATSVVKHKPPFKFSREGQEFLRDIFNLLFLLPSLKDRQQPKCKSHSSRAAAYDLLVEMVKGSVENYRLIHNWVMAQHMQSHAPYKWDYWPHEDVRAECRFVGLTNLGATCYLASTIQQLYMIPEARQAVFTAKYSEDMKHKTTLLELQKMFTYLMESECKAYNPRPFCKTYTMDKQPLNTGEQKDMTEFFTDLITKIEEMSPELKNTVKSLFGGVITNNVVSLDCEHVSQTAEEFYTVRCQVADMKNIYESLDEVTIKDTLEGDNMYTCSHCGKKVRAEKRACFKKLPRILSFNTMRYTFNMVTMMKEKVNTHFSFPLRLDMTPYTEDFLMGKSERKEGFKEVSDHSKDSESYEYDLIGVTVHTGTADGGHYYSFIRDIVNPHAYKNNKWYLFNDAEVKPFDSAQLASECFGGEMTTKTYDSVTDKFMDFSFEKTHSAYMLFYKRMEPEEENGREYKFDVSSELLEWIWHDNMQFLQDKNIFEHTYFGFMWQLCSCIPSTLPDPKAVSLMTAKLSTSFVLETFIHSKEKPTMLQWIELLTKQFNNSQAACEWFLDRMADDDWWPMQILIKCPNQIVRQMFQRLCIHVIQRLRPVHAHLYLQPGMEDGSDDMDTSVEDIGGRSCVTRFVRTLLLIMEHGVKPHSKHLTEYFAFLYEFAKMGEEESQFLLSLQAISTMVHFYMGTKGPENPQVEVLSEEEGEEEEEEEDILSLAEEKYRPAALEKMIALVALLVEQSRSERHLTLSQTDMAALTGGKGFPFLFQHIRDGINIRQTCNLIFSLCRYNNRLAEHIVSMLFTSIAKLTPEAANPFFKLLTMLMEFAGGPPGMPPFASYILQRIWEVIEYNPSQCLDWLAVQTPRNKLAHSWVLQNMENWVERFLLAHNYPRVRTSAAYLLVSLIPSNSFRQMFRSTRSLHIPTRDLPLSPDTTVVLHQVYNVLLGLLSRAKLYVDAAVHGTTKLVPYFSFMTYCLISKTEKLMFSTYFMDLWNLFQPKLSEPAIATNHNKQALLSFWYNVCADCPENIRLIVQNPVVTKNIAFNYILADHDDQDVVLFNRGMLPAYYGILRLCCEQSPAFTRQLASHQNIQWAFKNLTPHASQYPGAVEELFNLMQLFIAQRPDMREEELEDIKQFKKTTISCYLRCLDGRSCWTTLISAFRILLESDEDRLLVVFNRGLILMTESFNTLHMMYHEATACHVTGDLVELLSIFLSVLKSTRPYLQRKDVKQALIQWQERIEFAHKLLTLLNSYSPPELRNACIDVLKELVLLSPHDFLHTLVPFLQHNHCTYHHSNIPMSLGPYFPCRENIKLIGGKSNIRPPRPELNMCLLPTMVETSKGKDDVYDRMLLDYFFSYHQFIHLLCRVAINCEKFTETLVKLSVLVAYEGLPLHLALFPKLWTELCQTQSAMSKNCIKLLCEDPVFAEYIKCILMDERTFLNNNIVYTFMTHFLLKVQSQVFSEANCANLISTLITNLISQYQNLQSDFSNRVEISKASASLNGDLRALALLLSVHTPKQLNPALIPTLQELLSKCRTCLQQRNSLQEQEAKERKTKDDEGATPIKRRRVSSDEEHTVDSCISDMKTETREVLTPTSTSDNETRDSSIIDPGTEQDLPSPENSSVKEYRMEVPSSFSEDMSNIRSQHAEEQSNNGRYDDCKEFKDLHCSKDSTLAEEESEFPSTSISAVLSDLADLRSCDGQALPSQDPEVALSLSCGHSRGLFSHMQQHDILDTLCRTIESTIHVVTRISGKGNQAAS

O=C(CCl)N1CCCC1c1ccsc1 (stereo not given)
inactive: USP34 -0.191 | USP36 -0.111 | USP38 -0.0937 | USP39 -0.0825 | USP4 -0.821
